Bioassay records deposited in PubChem by Broad Institute.
Shown are actives, neighbours in structure and some others; about 4% of the full set was active somewhere.
DENV2 CPE: DENV2-induced cell death inhibition. CPE inhibition, % at 9.99 µM. actives 1.7% (n = 350,000). DENV2-infected cells, cytopathic effect rescue, plate reader; in the data active = CPE inhibition above about 20%, passing the limit was not always enough; tested in BHK-21 cells
RAD52 anneal inh: inhibitors of human RAD52 DNA annealing; P43351; recombinant RAD52 DNA annealing, FRET fluorescence; inhibition, % at 18.7 µM; actives 0.46% (n = 360,000); AID 651710;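 active = every replicate showing at least 50% inhibition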
MLL AF4-AF9 inh: inhibitors of human MLL-AF4/AF9 interaction; AlphaScreen, biotin-AF4 peptide binding to FLAG-AF9; P42568; actives 0.47% (n = 350,000); inhibition, % at 10 µM;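 active = every replicate reaching a set inhibition limit, whatever the replicate mean, cut at about 25% in these data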
ERAP1 inh: blocks human ERAP1 aminopeptidase activity; AID 652197; inhibition, % at 10.7 µM; Q9NZ08; recombinant ERAP1, Leu-AMC fluorescence, 60 min; actives 0.15% (n = 340,000);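 active = mean replicate inhibition of at least 30%, or all replicates individually reaching that 30% level; inactive = mean below 30% and not every replicate reaching it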
FGF22 binding: FGF22 (human) thermal shift binding | recombinant FGF22 thermal shift, SYPRO orange fluorescence; percent of sucrose octasulfate shift, DMSO zero | activity (Tm shift, normalised), % at 9.99 µM | actives 1.5% (n = 340,000) | AID 651658;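 active = mean Tm shift, scaled 0 neutral to 100 positive control, at about 1.3% or above, every replicate too, limit read from the data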
Target sequence (Q9HCT0 whole entry, looked up): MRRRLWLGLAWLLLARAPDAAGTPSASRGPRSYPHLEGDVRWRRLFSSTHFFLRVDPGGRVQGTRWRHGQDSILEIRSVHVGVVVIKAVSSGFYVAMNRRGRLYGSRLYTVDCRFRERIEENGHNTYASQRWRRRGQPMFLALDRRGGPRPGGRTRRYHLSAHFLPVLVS
Each line names hits and unclear results; the compound was inactive in the other large screens; ! = not confirmed by another sample.

CCOC(=O)CCc1c(C)c2c(C)nn(-c3ccccc3)c2[nH]c1=O	DENV2 CPE 37
COc1ccc(OS(=O)(=O)Cc2ccccc2)cc1	none
COc1ccc2c3c([nH]c2c1)[C@@H](CO)N(S(C)(=O)=O)CC31CCN(CC2CCCC2)CC1	DENV2 CPE 53.8
Cc1cccnc1	DENV2 CPE 21.5 (no result: MLL AF4-AF9 inh)
COc1ccc([C@H]2CC(=O)C=C(c3ccc4cc[nH]c4c3)C2)cc1	DENV2 CPE 66 (no result: ERAP1 inh)
Cc1ccccc1S(=O)(=O)NCC[C@@H]1CC[C@H](NS(=O)(=O)c2ccccc2C)[C@@H](CO)O1	none
COc1ccc(NC(=O)Nc2cccc3c2O[C@@H](CN(C)CC2CCCCC2)[C@H](C)CN([C@@H](C)CO)C3=O)cc1	none
CC1CCN(c2nc(/C=C/c3ccccc3)nc3ccccc23)CC1	DENV2 CPE inconclusive, MLL AF4-AF9 inh 32.2
CC(C)OC(=O)C1CC(C)(O)C(=O)C(C(=O)OC(C)C)C1c1ccc([N+](=O)[O-])cc1 (centres undefined)	FGF22 binding 43.0 (no result: DENV2 CPE)
CCOC(=O)c1cc(=O)nc(N)s1	FGF22 binding 43.4
COc1cccc(CNC(=O)C2(C)CCCN2C(=O)C(C)C)c1 (centres undefined)	none
COc1ccc(/C=C2\SC(=S)NC2=O)cc1OS(=O)(=O)c1ccc(NC(C)=O)cc1	none
COc1ccc(S(=O)(=O)N[C@@H]2CC[C@@H](CC(=O)N3CCc4ccccc4C3)O[C@@H]2CO)cc1	none
COC(=O)C[C@H]1C[C@H]2c3cc(NC(=O)C4CCOCC4)ccc3O[C@H]2[C@H](CO)O1	DENV2 CPE 46
O=C(Nc1ccc(F)cc1)Nc1ccc2c(c1)[C@@H]1C[C@H](CC(=O)N3CCCCC3)O[C@@H](CO)[C@@H]1O2	none (no result: RAD52 anneal inh, MLL AF4-AF9 inh, ERAP1 inh)
O=C(Nc1ccccc1N1CCCC1)c1cc(Cl)ccc1Cl	DENV2 CPE inconclusive, FGF22 binding 44.5
Cc1nccn1CC(O)COc1ccc(Cl)cc1Cl (centres undefined)	DENV2 CPE 31.1
COc1ccc2c3c([nH]c2c1)[C@@H](CO)N(C(=O)Nc1ccc(F)cc1)CC31CN(Cc2ccc(F)cc2)C1	DENV2 CPE 31.8
Cn1cnc(S(=O)(=O)N2CC[C@@H]3[C@H](CO)Nc4ccc(-c5ccc(F)cc5)cc4[C@@H]32)c1	DENV2 CPE 46
O=C(Nc1ccc(N2CCCC2)cc1)c1cc2ccccc2o1	DENV2 CPE inconclusive
C[N+]12CCCCC1C(COC(=O)c1ccc3c(c1)OCO3)CCC2 (centres undefined)	ERAP1 inh 30.6 (no result: FGF22 binding)
O=C(CCSc1ccc(Br)cc1)Nc1cccnc1	FGF22 binding 43.5 (no result: DENV2 CPE)
C[C@@H]1CCCCO[C@@H](CN(C)C)[C@H](C)CN([C@H](C)CO)C(=O)c2cc(N(C)C)ccc2O1	none
C(=C\c1sc(Nc2ccccc2)n[n+]1-c1ccccc1)/c1ccccc1	DENV2 CPE 52, MLL AF4-AF9 inh 31 (no result: ERAP1 inh)
C[C@@H]1CN([C@H](C)CO)C(=O)c2cc(NS(=O)(=O)c3ccc(F)cc3)ccc2O[C@@H](C)CCCCO[C@@H]1CN(C)Cc1ccccc1	none (no result: FGF22 binding)
COc1ccccc1C(=O)Nc1ccc(N2CCN(C(C)=O)CC2)cc1	none (no result: DENV2 CPE)
C[C@@H]1CN([C@@H](C)CO)S(=O)(=O)c2ccc(/C=C/c3ccccc3)cc2O[C@H]1CN(C)C(=O)c1ccncc1	DENV2 CPE 40.8
Cc1cccc(S(=O)(=O)N2CCCCN3[C@H](CO)[C@H](c4ccc(-c5ccncc5)cc4)[C@H]3C2)c1	none
COc1ccc(C(=O)Nc2ccc(C(F)(F)F)n(C)c2=O)cc1	FGF22 binding 44.0
Cc1c(Nc2ccc(C=O)cc2)c(=O)n(-c2ccccc2)n1C	FGF22 binding 43
COc1ccc(C(=O)N2C[C@H]3[C@@H](c4ccccc42)[C@@H](CO)N3C(=O)c2cccc(F)c2)cc1	none (no result: FGF22 binding)
O=C(Nc1ccc2c(c1)[C@H]1C[C@@H](CC(=O)N3CCCCC3)O[C@@H](CO)[C@H]1O2)C1CCC1	DENV2 CPE 25.9
CNC(=O)C[C@@H]1CC[C@H]2[C@@H](COc3ccc(NC(=O)c4cccc(F)c4)cc3C(=O)N2C)O1	none
O=C(O)CCCCCNC(=O)/C=C/c1ccco1	none (no result: DENV2 CPE)
